Screening data as filed in PubChem.
AID923 = qHTS Assay for Allosteric/Competitive Inhibitors of Caspase-1: Spectroscopic Profiling in AFC Spectral Region. compound fluorescence, AFC spectral region (405/520 nm). 75,000 tested, 1.1% active. Potency, µM (top dose mostly 57.5 µM), usual class: activators
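Baseline compound fluorescence (AFC region, 405 nm ex/520 nm em) taken from the intercept of kinetic reads with 50 nM caspase-1 and 5 uM Ac-WEHD-AFC; normalized to an on-plate AFC standard curve; compounds titrated up to 57 uM.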
4MU fluor = qHTS Assay for Spectroscopic Profiling in 4-MU Spectral Region | compound autofluorescence, 340/450 nm, 4-MU equivalents; active compounds read high | max dye-equivalent concentration, M | 59,000 tested, 11% active; in the data active = max dye-equivalent concentration above about 10 nM; inconclusive = mostly about 1.1 nM to 9.6 nM
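Compounds in 100 mM Tris, pH 8.0, sat 15 min at room temperature before fluorescence was read at 340 nm excitation/450 nm emission; a per-plate six-point 4-MU standard curve converted signals to dye-equivalent concentration at each compound concentration.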
CRE Fsk mod = Cell signaling CRE-BLA (Fsk stim); CHO CRE-bla reporter (cAMP response element driving beta-lactamase), forskolin EC10, beta-lactamase ratio; Potency, µM (series often up to 38.2 µM), hits mostly activators; 71,000 tested, 2.5% active; active = well fitted activation curve with a large enough effect in the signal ratio, with a control signal flat, not every such curve was filed as active; inconclusive = small, poorly fitted or top-dose-only effect, or effect the other way, or a change in a side signal; the % refers to the signal ratio
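CRE-bla CHO cells stimulated with EC10 NKH 477 (water-soluble forskolin) and compound titrations, 3 h at 37C; beta-lactamase read with CCF4 after 2 h at room temperature. Activity from 460/530 nm emission ratio, AC50 values for positive or negative modulation.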
A350 fluor = qHTS Assay for Spectroscopic Profiling in A350 Spectral Region | 59,000 tested, 11% active | AID 590, 2007 | Compound autofluorescence, 340/450 nm, Alexa 350 dye-equivalents; active compounds read high | max dye-equivalent concentration, M; in the data active = max dye-equivalent concentration above about 10 nM; inconclusive = mostly about 1.1 nM to 9.6 nM
HSD17B inhib = qHTS Assay for Inhibitors of HSD17B4, hydroxysteroid (17-beta) dehydrogenase 4 | 3-hydroxyacyl-CoA dehydrogenase type-2 (Homo sapiens), Q99714 | recombinant HSD17B10, NADH fluorescence kinetic | Potency, µM (top dose mostly 57.1 µM), actives largely listed as inhibitors | 75,000 tested, 7.6% active | AID 893, 2007;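 note: the protocol describes HADH2 (HSD17B10) and not the HSD17B4 of the title; nearly all actives have a fitted effect of over 70% in size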
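Enzyme plus compound, 15 min room temperature; substrate mix added (NAD+ 1 mM, beta-hydroxybutyryl-CoA 90 uM final); plates read kinetically for NADH fluorescence. HADH2 was His-tagged, E. coli-derived, 20 nM.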
HADH2 inh = qHTS Assay for Inhibitors of HADH2 (Hydroxyacyl-Coenzyme A Dehydrogenase, Type II). 3-hydroxyacyl-CoA dehydrogenase type-2 (Homo sapiens), Q99714. recombinant HADH2, NADH fluorescence, beta-hydroxybutyryl-CoA. Potency, µM (series often up to 57.1 µM), actives largely listed as inhibitors. 73,000 tested, 3.4% active; note: nearly all actives have a fitted effect of over 60% in size
Target sequence (Q99714 whole entry, looked up, one chain of several): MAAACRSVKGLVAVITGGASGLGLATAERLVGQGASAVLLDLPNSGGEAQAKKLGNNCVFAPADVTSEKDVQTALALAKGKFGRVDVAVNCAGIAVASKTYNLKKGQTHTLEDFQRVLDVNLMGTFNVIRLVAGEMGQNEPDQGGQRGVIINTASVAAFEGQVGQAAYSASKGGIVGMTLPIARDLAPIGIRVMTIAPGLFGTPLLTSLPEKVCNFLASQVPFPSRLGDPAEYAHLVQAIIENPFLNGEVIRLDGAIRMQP
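His-tagged recombinant enzyme from E. coli, 20 nM, preincubated 15 min RT with compound; reaction started with 1 mM NAD+ and 90 uM beta-hydroxybutyryl-CoA in 100 mM Tris-HCl pH 9.0. NADH fluorescence (ex 360/em 450) read over 4 min; last-minus-first difference.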
A number is an active result; - = inactive; ? = inconclusive; . = no result given; [ ] = remark or other dose. Hits are enriched below; roughly 14% of the tested compounds scored in any of these assays. Unless noted, calls come from the whole dose curve; as a rule, active = well fitted curve in the direction sought with a large enough effect; inconclusive = small, poorly fitted or top-dose-only effect, or another doubt; inactive = no such curve, though single readings can be large; an effect the other way counts as inactive or inconclusive.

SMILES	AID923	4MU fluor	CRE Fsk mod	A350 fluor	HSD17B inhib	HADH2 inh
O=c1n(Cc2ccccc2Cl)c2sc3c(c2c2ncnn12)CCCC3	-	-	0.2µM	-	-	-
COc1ccc(COC(=O)N/N=C2/C[C@@H](O)[C@@H](O)[C@@H]3[C@@H]4C(=O)N([C@@H](C)c5ccccc5)C(=O)[C@H]4CC[C@H]23)cc1	-[11.5 µM]	.	.	.	-[11.4 µM]	-[11.4 µM]
CCC(=O)Nc1ccc2c(c1)C(=O)N(C1CCCCC1)C2=O	-	2.1e-07M	-	2.4e-07M	25µM	?
CC(NC(=O)c1ccccc1NC(=O)c1ccco1)c1ccccc1 (stereo unspecified)	-	-	-	-	?	-
CN(C(=O)C1CCOC1)c1nnc(C2CCOC2)s1 (stereo unspecified)	-	-	-	-	-	-
CC1CN(Cc2cc(=O)n3ccsc3n2)CC(C)O1 (stereo unspecified)	-	1.4e-08M	-	2e-08M	-	-
CCOC(=O)C1CCCN(C(=O)c2ccc3c(c2)OCO3)C1 (stereo unspecified)	-	-	-	-	-	-
Cc1ccccc1-c1cncnc1N1CCNCC1	-	-	-	-	-	-
CC1(C)CC[C@]2(C(=O)O)C(O)C[C@@]3(C)C(=CCC4[C@@]5(C)CCC(O)C(C)(C)C5CC[C@@]43C)C2C1 (stereo partly specified)	-	.	.	.	-	.
CCCCc1nc(N2CCOCC2)c(C#N)c2c1COC(C)(C)C2	.	7.8e-08M	.	9.3e-08M	.	.
O=C(CN1C(=O)COc2ccccc21)N1CCc2ccccc21	-	3.1e-08M	-	3.4e-08M	-	-
COCCN1Cc2cccc(C(=O)Nc3cc(C)cc(C)c3)c2C1=O	-	3.32e-08M	-	2.88e-08M	31.6µM	?
COc1ccc2[nH]c(=O)c(CN(C)C(=O)C3CCCCC3)cc2c1	-	2.1e-07M	-	2.8e-07M	16µM	-
COc1ccc(CCNC(=O)CSc2nnnn2-c2ccccc2)cc1	-	.	-	.	-	-
CCOC(=O)Oc1ccc2oc(=O)cc(C)c2c1	-	.	-	.	-	-
N#Cc1cccc(NC(=O)N2CCC3(CC2)CCN(C(=O)c2cccc(F)c2)CC3)c1	-	-	-	-	-	-
O=C(Oc1oc(-c2ccco2)nc1C=Nc1ccccc1)c1ccco1	.	-	.	-	.	.
COCCN1Cc2cccc(C(=O)Nc3cc(OC)ccc3OC)c2C1=O	-	-	10µM	-	-	-
CC1CCN(c2ncnc3c2cnn3Cc2ccc(Cl)cc2)CC1	.	-	.	-	.	.
COc1ccc2c(c1)CN([C@H](C)[C@@H]1CC[C@@H]3[C@H]4CC[C@H]5C[C@@H](O)CC[C@@]5(C)[C@H]4CC[C@]31C)CO2	-[11.5 µM]	-	-[7.6 µM]	-	-[11.4 µM]	?
Cc1cc(C)nc(N2CCN(c3nc(C)cc(C)n3)CC2)n1	-	2.64e-08M	-	3.26e-08M	-	-
Cc1cc(=O)[nH]c(SCc2nc3ncccn3c2Br)n1	-	2.5e-07M	?	3.3e-07M	32µM	?
C#C[C@]1(O)CC[C@H]2[C@@H]3CCc4cc(OC)ccc4[C@H]3CC[C@@]21C	-	.	.	.	-	-
CCOC(=O)C1CCCN(C(=O)c2cc3c(=O)n4cccc(C)c4nc3n2C)C1 (stereo unspecified)	-	4.3e-07M	-	4e-07M	3.2µM	-
Cc1cc(C(=O)NCc2ccc3c(c2)OCO3)n(-c2ccccc2)n1	-	.	-	.	-	-
SMILES	AID923	4MU fluor	CRE Fsk mod	A350 fluor	HSD17B inhib	HADH2 inh
COCC(=O)N(C)c1nnc(-c2cnccn2)s1	-	-	-	-	?	-
CCOC(=O)c1sc(NC(=O)CN2CCCC2)c(C(=O)OCC)c1C	-	2.8e-07M	-	2.5e-07M	?	-
COc1ccc2[nH]c(=O)c(CN(C(=O)c3ccncc3)C(C)(C)C)cc2c1	-	7.2e-08M	?	9.1e-08M	?	-
Cc1nc(NCc2ccccc2)c2nc(-c3ccccc3)n(CCN3CCOCC3)c2n1	-	.	?	.	31.6µM	?
O=C(Nc1cccc2nsnc12)C1CC(=O)N(c2ccccc2)C1 (stereo unspecified)	-	1.84e-08M	-	2.07e-08M	25.1µM	-
COc1ccc(OC)c(C2=NOC(C(=O)Nc3cccnc3)C2)c1 (stereo unspecified)	-	-	?	?	-	-
COc1cc2c(cc1OC)[C@@H]1C(=O)c3ccc4c(c3O[C@@H]1CO2)C=CC(C)(C)O4	-	.	?	.	-	-
N#Cc1ccccc1Cn1c(-c2cscn2)nc2ccccc21	-	.	?	.	-	-[11.4 µM]
COc1ccc(CC(=O)N(Cc2cc3cc(OC)ccc3[nH]c2=O)C(C)C)cc1	-	2.2e-07M	?	2.8e-07M	32µM	-
CCCCc1nc(NCC2CCCO2)c(C#N)c2c1COC(C)(C)C2 (stereo unspecified)	.	6.8e-08M	.	7.7e-08M	.	.
OCCSc1nncn1/N=C/c1c[nH]c2ccccc12	-	-	-	-	-	-
CC1(C)SC2C(N3C(=O)C(c4ccccc4)NC3(C)C)C(=O)N2C1C(=O)O (stereo unspecified)	-	.	.	.	?	.
Cc1ccnc(SCCn2c(Br)nc3c2c(=O)n(C)c(=O)n3C)n1	-	-	-	-	-	-
COc1ccc(N2CCN(C(c3cc(OC)ccc3OC)c3nnnn3Cc3ccco3)CC2)cc1 (stereo unspecified)	-	-	?	-	-	-
Cc1ccc(S(=O)(=O)NC(=O)Nc2ncn[nH]2)cc1	-[11.5 µM]	-	-[7.6 µM]	-	-[11.4 µM]	-[11.4 µM]
c1cnc(N2CCN(c3ncnc4c3oc3ccccc34)CC2)nc1	-	3.2e-08M	?	4.5e-08M	-	-
Cc1ccc2cc(CN(Cc3ccc4c(c3)OCO4)Cc3nnnn3Cc3ccco3)c(=O)[nH]c2c1C	-	-	-	-	31.6µM	-
COc1cccc(C2CC(=O)N3CN(c4cccc(Cl)c4C)CSC3=C2C#N)c1OC (stereo unspecified)	-	.	?	.	?	1.6µM
O=S(=O)(NCc1ccncc1)c1ccc(Br)s1	-	-	-	-	-	-
Cc1cc(-c2ccccc2)nc2[n+]1CCN2C	-	2.02e-07M	?	2.72e-07M	?	-
CCN(CC)S(=O)(=O)N1CCC(C(=O)NCCN2CCOCC2)CC1	-	1.55e-08M	-	2.17e-08M	-	-
Cc1cc(C)c(NC(=O)CSc2nc3c(c(=O)n2C)SC(C)C3)c(C)c1 (stereo unspecified)	-	.	-	.	-	?
Cc1sc(NC(=O)CSc2nc(N)n(CC(=O)c3ccccc3)n2)c(C#N)c1C	-	-	5µM	-	-	-
COc1ccc(-c2cc(C(F)F)nc(-n3nc(C)cc3C)n2)cc1	-	?	?	1.1e-08M	25µM	32µM
